# Source: PubChem (National Center for Advancing Translational Sciences (NCATS))
# VACV Venus inh – vaccinia inhibition (Venus reporter). 0.46% of 330,000 active. Vaccinia virus Venus reporter expression, fluorescence. Potency, µM (titrated, usually from 36.5 µM), inactives show at the highest dose activity change, negative = inhibition, usual class: inhibitors; calls by dose curve; tested in A549 cells; also: potency is read from the fitted curve at half-maximal effect; nearly all actives have a fitted effect of over 30% in size
# VACV mCherry inh – inhibitors of vaccinia virus infection (mCherry reporter signal) | Vaccinia virus mCherry reporter infection, fluorescence | Potency, µM (series often up to 36.5 µM), inactives show top-dose activity change, negative = inhibition, hits mostly inhibitors | 0.63% of 310,000 active | AID 720579; calls by dose curve; tested in A549 cells; also: potency is read from the fitted curve at half-maximal effect; nearly all actives have a fitted effect of over 35% in size
# HCMV inh – blocks human cytomegalovirus replication; HFF cells, HCMV-luciferase reporter, 72 h; hits give low values; activity change, negative = inhibition, % at 57.5 µM; AID 1259415; 4.5% of 410,000 active; in the data active = activity change below about -60%; inconclusive = no clear call, values can overlap the other calls; inactive = above about -39%
#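 Compounds were evaluated in HFFs infected with an HCMV luciferase reporter virus (MOI 1 PFU/cell). Luciferase in lysates collected 72 h post infection served as the replication measure.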
# FMDV inh – antivirals against foot and mouth disease virus; FMDV antiviral cell-based qHTS; Potency, µM (doses to about 57.9 µM), for inactives: at the top dose activity change, negative = inhibition, hits mostly inhibitors; 1.2% of 410,000 active; AID 1159524; calls by dose curve; tested in HEK293T cells; also: read-out not given here; potency is read from the fitted curve at half-maximal effect; nearly all actives have a fitted effect of over 45% in size
# HCV inhibitor – HCV inhibition. Huh7.5.1 HCVcc-Cre infection, luciferase reporter, 44 h. Potency, µM (series often up to 41.8 µM), for inactives: at the top dose activity change, negative = inhibition, most hits filed as inhibitors. 3.4% of 340,000 active; active = well fitted inhibition curve with a large enough effect; inconclusive = small, poorly fitted or top-dose-only effect, or another doubt; inactive = no such curve, though single readings can be large or run the other way; also: potency is read from the fitted curve at half-maximal effect
#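 Infectious HCV cell culture screen: compound-treated cells (1,000/well, pre-plated 4 h) are infected with HCVcc-Cre at roughly 0.5 moi and grown 44 h. Infection is quantified by luciferase signal after 15 min substrate incubation at room temperature.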
# * = called active by the depositor; i = inactive; ? = inconclusive; · = no result shown; + = active, no number; ! = repeats disagree; [ ] = dose if it differs, or a comment. Only some compounds are listed: those with a hit (about 7.3% of all), similar ones and a draw of the others. % is scaled to controls: 0 for no effect and ±100 for the full control effect.
SMILES,VACV Venus inh,VACV mCherry inh,HCMV inh,FMDV inh,HCV inhibitor
COc1nc(C#N)nc(N2CCCCC2)n1,-3.0%,4.2%,·,·,·
COc1cc2c(c(OC)c1OC)-c1ccc(SC)c(=O)cc1C(NC=O)CC2 (stereo unspecified),?,?,-97.5*,-8.4%,-40.2%
Cc1ccc(N2C(=O)c3ccc(C(=O)N4CCN(c5cccc(C)c5C)CC4)cc3C2=O)cc1,·,·,13.1,-10.3%,7.3%
CCN(CC(=O)Nc1c(C(=O)OC)[nH]c2ccc(Cl)cc12)c1ccc2c(c1)OCO2,?,·,-19.8,-9.8%,11.2µM*
CCCCCCC[C@@H](C/C=C/CCC(=O)N(C)C/C(=C/Cl)C/C(=C\C(=O)N1CC(OC)=CC1=O)OC)OC,?,10µM*,?,?,?
Cc1cc(C)cc(NS(=O)(=O)c2ccc(NC(=S)NC(=O)c3ccc(Br)o3)cc2)c1,?,·,-76.0*,0.0%,?
NS(=O)(=O)c1ccc(NC(=O)CCC(=O)c2ccc(Cl)s2)cc1,-0.5%,-12.0%,-95.0*,10.3%,8.4%
CCn1c(Oc2ccccc2C)nc2c1c(=O)n(C)c(=O)n2C,·,·,-73.6*,-8.6%,2.5%
Cc1nc(NCCN2CCOCC2)c2oc3ccccc3c2n1,-5.3%,i,8.4,-8.1%,-2.6%
O/N=C(/C[n+]1ccsc1)c1ccc(I)cc1,?,-7.1%,·,·,·
COC(=O)N/N=C\c1c(C)nn(-c2ccccc2)c1Cl,-15.2%,i,1.6,48.4%,-8.2%
CCCn1c(SCc2nc(-c3ccccc3C)no2)nnc1-c1ccc(Cl)cc1,-2.4%,-9.2%,-8.7,0.0%,·
Cc1cccc(NC(=O)CSc2nc3ccccc3c3nc(CCc4c(C)n[nH]c4C)nn23)c1,-15.6%,-29.3%,-81.7*!,?,25.1µM*
COc1ccc(N2C3=C(CC4=C2CCCC4=O)C(=O)CCC3)cc1,-10.2%,i,?,?,?
CCCCCc1cc(=O)oc2c(C(CCN3CCCC(C)C3)c3cc(OC)c(OC)c(OC)c3)c(OC)cc(OC)c12 (stereo unspecified),?,?,·,?,-16.9%[8.37 µM]
O=S1(=O)CCC(NC(=S)SCCOc2ccccc2)C1 (stereo unspecified),·,·,-69.5*,14.1µM*,?
CN1C(=O)/C(=C\c2ccncc2)SC1=Nc1ccccc1,-22.0%,?,-67.0*,?,-28.1%
CCc1cc(-c2[nH]ncc2-c2nc3ccccc3n2C)c(O)cc1O,·,·,14.5,-45.3%,-21.9%
CN(C)S(=O)(=O)c1ccc(-c2csc(N/N=C/c3ccc(O)cc3)n2)cc1,?,?,?,14.1µM*,10µM*
COc1ccc(CC(=O)Nc2nc3ccccc3s2)cc1S(=O)(=O)N1CCOCC1,·,·,-27.0,?,11.2µM*
COc1ccc(C(=O)/C=C/c2cc(OC)c(O)c(OC)c2)c(F)c1,177.8%,?,-96.1*,?,12.6µM*
CCCCSC(=S)NC1CCS(=O)(=O)C1 (stereo unspecified),-24.7%,?,-84.2*,-27.4%,12.0%
CCOc1cc(CN2CCN(c3cccc(C(F)(F)F)c3)CC2)ccc1OC,-11.6%,-20.6%,30.7,·,-24.5%
COc1ccc(Cn2nnnc2C(c2ccccc2)N2CCN(c3ccccc3)CC2)cc1 (stereo unspecified),-18.4%,-11.9%,·,·,·
N#CC1=C(N)N2C(=C(C#N)C1c1cccc(Br)c1)Nc1ccccc12 (stereo unspecified),-2.9%,i,-97.4*,7.94µM*,?
SMILES,VACV Venus inh,VACV mCherry inh,HCMV inh,FMDV inh,HCV inhibitor
COc1ccc2nc(NC(=O)C3CCCN(S(=O)(=O)c4cccs4)C3)sc2c1 (stereo unspecified),?,·,?,0.0%,12.6µM*
COc1cc(-c2nc3cnccn3c2Nc2ccc(C(C)C)cc2)ccc1O,?,?,-91.7*!,39.8µM*,?
c1cncc(-c2nc(NCc3ccco3)c3ccccc3n2)c1,-13.5%,i,34.7,-19.4%,10µM*
CCc1ccc(CNC(=O)Cn2c(-c3cccs3)cc3cc(F)ccc32)cc1,-13.2%,-14.0%,-65.1*,-0.9%,·
Oc1c(Cl)cc(Cl)c2cccnc12,?,-14.1%,-98.5*,?,-21.2%
CC(C)c1ccc(NC2(C#N)C(=O)Nc3ccccc32)cc1 (stereo unspecified),9.4%,·,-71.7*,1.0%,8.7%
COc1ccc(C(=O)Nc2ccc(C(=O)c3ccccc3)cc2)cc1,-12.7%[7.34 µM],i[7.34 µM],?,?,?
CCOC(=O)c1c(NC(=O)CN2CCCCC2)sc(CN(C)C)c1-c1ccccc1,-15.6%,i,-25.9,-19.2%,22.4µM*
CN(C(=O)Cn1c(=O)n(CCC(=O)NCc2ccc3c(c2)OCO3)c(=O)c2sccc21)c1ccccc1,-12.2%,-5.9%,35.8,18.9%,·
CCN(Cc1ccccc1)C(=O)COC(=O)c1cc(S(=O)(=O)Nc2c(C)n(C)n(-c3ccccc3)c2=O)ccc1C,-10.8%,-4.3%,-64.7*,14.2%,-1.9%
Cc1cc(NC(=O)CCl)no1,?,?,-81.8*,?,?
COc1ccc(CCNC(=O)/C(C#N)=C/c2cccc(OCc3ccccc3)c2)cc1OC,-21.5%,-12.9%,27.6,28.2µM*,?
CCc1ccc(C2=CC(c3cccc(Br)c3)n3nnnc3N2)cc1 (stereo unspecified),-12.3%,-20.1%,-66.3*,0.0%,·
COCCCNC(=O)C1CCN(c2ncnc3c2nc2n3CCCCC2)CC1,-7.4%,i,-15.6,27.0%,·
CSc1ccc(CNC(=O)Cn2c(-c3cccs3)cc3cc(F)ccc32)cc1,-14.8%,-5.8%,-32.9,-16.1%,·
COc1ccc(OC)c(C2C3=C(COC3=O)Nc3cc4c(cc32)OCO4)c1 (stereo unspecified),·,·,-84.2*,-22.3%,-6.5%
COc1ccc(Nc2ncnc3scc(-c4ccc(OC)cc4)c23)cc1,-29.0%,?,?,?,6.31µM*
Cc1cc2oc(C(=O)Nc3ccc(S(=O)(=O)Nc4nccs4)cc3)cc(=O)c2cc1Cl,·,·,-78.9*,-7.8%,6.3%
Cc1cccc(N2CCN(C(=O)c3[nH]c(C(F)(F)F)nc3-c3ccccc3)CC2)c1C,?,?,-87.2*,-10.3%,·
CC(=O)O[C@@H]1[C@H]2[C@@H](C[C@@H](C)[C@@H]3C=CC(=O)[C@@]13C)OC(=O)[C@@H]2C,?,-27.3%,-1.9,0.0%,21.9%
CC(C)(C)OC(=O)NCCCCCc1nnc(SCc2ccc(F)cc2)o1,-4.4%[7.34 µM],-5.9%[7.34 µM],-66.8*,?,?
Clc1ccc(CN2C3=NCCN3c3ccccc32)cc1Cl,·,·,-16.5,?,10µM*
COc1ccc(-c2ccc(/C=C3\C(=O)N(c4ccccc4)N=C3c3ccccc3)o2)c([N+](=O)[O-])c1,-4.0%,-13.2%,-21.2,-20.7%,2.8%
O=C(NCc1ccccc1)c1cc(C2CCCCN2S(=O)(=O)c2ccccc2)on1 (stereo unspecified),-8.2%,27.5%,-18.9,1.2%,·
Cc1c(C(=O)Nc2cccc(C(F)(F)F)c2)oc2ccc(S(=O)(=O)N3CCOCC3)cc12,·,·,-2.2,?,?
COc1ccccc1CNC(=O)c1cc(Sc2cccc(Cl)c2)nc2ccccc12,0.3%,i,-38.2,16.7%,·
CCCCCc1cc(=O)oc2c(C(CCN(CC)CC)c3ccc(N(C)C)cc3)c(OC)cc(OC)c12 (stereo unspecified),?,-29.1%,-75.2*,-9.5%,?
COc1ccc(C)c2sc(N(Cc3cccnc3)C(C)=O)nc12,-11.8%,-13.8%,0.0,0.1%,·
CCC(Oc1ccccc1F)C(=O)Nc1c(C(=O)c2ccccc2)oc2ccccc12 (stereo unspecified),-4.3%,-2.9%,?,-22.7%,·
